# According to PubChem BioAssay:
# Where “and” joins values, the source holds several entries; their conditions need not be identical. Identical values can stand only once. Calls of active or inactive are those of the source.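 How the source made its calls, unless noted: active means at least 20% inhibition of 6-phosphogluconate dehydrogenase activity; inactive means the rest.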
# How the values were obtained:
# [1] = target: 6-phosphogluconate dehydrogenase, decarboxylating (Homo sapiens) (UniProt P52209); experiment: inhibition of human phosphogluconate dehydrogenase – biochemical, recombinant enzyme, NADPH absorbance, primary screen (AID 1159550); conditions: recombinant 6PGD, NADPH absorbance 341 nm; at 10 µM; stronger effect = higher value
# Sequence of 6-phosphogluconate dehydrogenase, decarboxylating (Homo sapiens) (P52209 whole entry, looked up): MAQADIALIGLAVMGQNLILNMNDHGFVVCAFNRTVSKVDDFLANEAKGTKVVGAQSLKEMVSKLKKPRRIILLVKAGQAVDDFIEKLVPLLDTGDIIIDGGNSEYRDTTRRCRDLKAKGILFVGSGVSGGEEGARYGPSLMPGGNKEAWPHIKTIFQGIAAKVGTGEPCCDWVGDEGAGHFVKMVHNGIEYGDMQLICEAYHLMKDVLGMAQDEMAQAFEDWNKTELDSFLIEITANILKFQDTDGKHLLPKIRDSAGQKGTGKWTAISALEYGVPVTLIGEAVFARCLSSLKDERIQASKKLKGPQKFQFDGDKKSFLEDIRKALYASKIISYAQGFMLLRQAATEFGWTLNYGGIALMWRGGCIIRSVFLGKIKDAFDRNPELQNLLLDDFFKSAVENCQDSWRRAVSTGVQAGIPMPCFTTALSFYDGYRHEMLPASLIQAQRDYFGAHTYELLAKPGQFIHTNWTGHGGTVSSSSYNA
# [2] = MELAS cybrid and Rieske KO viability enhancers – cell-based, MELAS cybrids, Rieske KO mouse fibroblasts, CellTiter-Glo, primary screen (AID 1508586;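 active means mean z-score across replicates of 1.96 or higher in either the MELAS or the Rieske mutant cell line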;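 further: z relative to plate mean and SD of compound and empty wells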); conditions: low glucose
# [3] = target: NAD(+) hydrolase SARM1 (Homo sapiens) (UniProt Q6SZW1); experiment: blocking NAD cleavage by SARM1 SAM-TIR – cell lysate, NAD-Glo luminescence (AID 1508614;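 active means compound whose remaining NAD level is above about 45 nM, limit read from the data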); conditions: SAM-TIR HEK293T lysate NADase, at 1 µM, stronger effect = higher value
# Sequence of NAD(+) hydrolase SARM1 (Homo sapiens) (Q6SZW1 whole entry, looked up): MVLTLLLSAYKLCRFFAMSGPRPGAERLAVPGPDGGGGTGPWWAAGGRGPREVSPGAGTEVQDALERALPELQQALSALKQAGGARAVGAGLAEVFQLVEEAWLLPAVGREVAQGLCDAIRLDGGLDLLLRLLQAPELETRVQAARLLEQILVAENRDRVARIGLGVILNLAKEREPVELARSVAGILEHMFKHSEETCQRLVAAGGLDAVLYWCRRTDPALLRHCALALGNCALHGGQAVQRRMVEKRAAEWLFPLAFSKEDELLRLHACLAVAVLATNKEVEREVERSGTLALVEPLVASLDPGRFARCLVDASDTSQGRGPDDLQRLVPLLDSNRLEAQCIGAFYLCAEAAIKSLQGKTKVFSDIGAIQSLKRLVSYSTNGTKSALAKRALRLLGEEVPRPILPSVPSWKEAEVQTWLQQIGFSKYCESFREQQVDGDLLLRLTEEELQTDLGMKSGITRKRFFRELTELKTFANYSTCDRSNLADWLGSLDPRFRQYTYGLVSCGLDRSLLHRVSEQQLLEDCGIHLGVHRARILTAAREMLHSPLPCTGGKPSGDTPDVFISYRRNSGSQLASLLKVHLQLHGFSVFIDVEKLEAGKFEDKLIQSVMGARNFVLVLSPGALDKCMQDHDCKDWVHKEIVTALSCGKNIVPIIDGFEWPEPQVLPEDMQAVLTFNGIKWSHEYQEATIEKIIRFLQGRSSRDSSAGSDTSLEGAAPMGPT
# [4] = P. berghei load reduction in hepatocytes – cell-based, HepG2, luciferase luminescence, HepG2 viability, primary screen (AID 624349; in the data active means parasite load remaining mostly below about 12%, no sharp cut-off; inactive means mostly above about 10%;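 further: 100% = mean of DMSO negative control wells on the same plate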); conditions: P. berghei liver stage in HepG2, luciferase luminescence, concentration not given here; parasite load remaining: stronger effect = lower value; viability: measured here: HepG2 viability without parasites
# [5] = viability loss with induced miR-34 in A549 – imaging, A549 dox-inducible miR-34, nuclei and caspase counts, primary screen (AID 1347080;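 active means compounds whose cell count with miR-34 switched on is under 0.7 times the count with it off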); conditions: A549 miR-34 inducible, Hoechst nuclei count, 48 h
# [6] = target: Mitogen-activated protein kinase 7 (Homo sapiens) (UniProt Q13164); experiment: Gal4-ERK5 driven luciferase induction – cell-based, HTS, primary screen (AID 1508626;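 active means luciferase signal above three times the same-plate solvent-only control wells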;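 further: luciferase driven by Gal4-ERK5 fusion binding five Gal4 sites before minimal TATA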); conditions: HeLa Gal4-ERK5 transactivation, 18 h, at 5 µM, stronger effect = higher value
# Sequence of Mitogen-activated protein kinase 7 (Homo sapiens) (Q13164 whole entry, looked up, the tested form may be a part): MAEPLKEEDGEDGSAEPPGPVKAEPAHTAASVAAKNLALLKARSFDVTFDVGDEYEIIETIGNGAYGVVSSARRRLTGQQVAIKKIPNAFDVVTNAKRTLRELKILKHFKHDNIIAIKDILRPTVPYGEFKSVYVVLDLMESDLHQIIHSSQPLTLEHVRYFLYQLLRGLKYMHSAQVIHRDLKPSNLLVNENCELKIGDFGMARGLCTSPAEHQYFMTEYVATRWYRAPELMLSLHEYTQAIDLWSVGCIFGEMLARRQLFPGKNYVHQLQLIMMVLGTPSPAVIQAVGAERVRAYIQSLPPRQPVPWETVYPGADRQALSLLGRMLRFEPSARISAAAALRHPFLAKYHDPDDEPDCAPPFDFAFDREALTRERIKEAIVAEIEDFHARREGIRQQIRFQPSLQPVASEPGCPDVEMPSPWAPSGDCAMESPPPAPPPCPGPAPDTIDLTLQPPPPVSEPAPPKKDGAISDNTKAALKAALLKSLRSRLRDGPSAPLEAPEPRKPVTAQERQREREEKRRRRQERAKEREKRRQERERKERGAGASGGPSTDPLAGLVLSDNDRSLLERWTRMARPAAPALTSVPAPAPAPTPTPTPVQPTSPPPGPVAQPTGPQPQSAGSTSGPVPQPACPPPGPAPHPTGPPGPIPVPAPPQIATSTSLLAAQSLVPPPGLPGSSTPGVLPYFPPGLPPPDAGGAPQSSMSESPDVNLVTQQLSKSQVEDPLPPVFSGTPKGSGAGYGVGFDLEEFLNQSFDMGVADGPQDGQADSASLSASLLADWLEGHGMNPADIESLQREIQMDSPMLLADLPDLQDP
# [7] = compounds altering viability of human ES cells (AID 493140; call rule not given here;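 further: cells exposed to compounds for four days before counting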); conditions: human embryonic stem cell survival screen; stronger effect = higher value
# [8] = MELAS cybrid survival, CellTiter-Glo 48 h, stronger effect = higher value
# [9] = Rieske KO mouse fibroblast survival, CellTiter-Glo 72 h
# [10] = stronger effect = lower value, cell number ratio, induced over uninduced
# [11] = measured here: relative caspase fold change +Dox/-Dox
# [12] = measured here: total cells with miR-34 induction, stronger effect = lower value
# [13] = measured here: total cells without miR-34 induction
smiles,measurement,setting,value
C[C@@H]1C[C@H]2[C@@H]3C[C@H](F)C4=CC(=O)C=C[C@]4(C)[C@@]3(F)[C@@H](O)C[C@]2(C)[C@@]1(O)C(=O)COC(=O)C(C)(C)C,inhibition,[1],8.08% (inactive)
same,z-score,[2]; [8],0.627 (inactive)
same,z-score,[2]; [9],0.671
same,remaining NAD,[3],10 nM (inactive)
CC(=O)N[C@@H](CC(=O)O)C(=O)O,parasite load remaining,[4],117% (inactive)
same,viability,[4],106%
same,inhibition,[1],3.38% (inactive)
same,fold change,[5]; [10],0.841 (inactive)
same,fold change,[5]; [11],1.57
same,cell count,[5]; [12],8620
same,cell count,[5]; [13],10300
CO[C@H]1C[C@H](O[C@@H]2/C(C)=C/C[C@@H]3C[C@@H](C[C@]4(CC[C@H](C)[C@@H](C5CCCCC5)O4)O3)OC(=O)[C@@H]3C=C(C)/C(=N/O)[C@H]4OC/C(=C\C=C\[C@@H]2C)[C@]43O)O[C@@H](C)[C@@H]1O,inhibition,[1],-18% (inactive)
same,remaining NAD,[3],23 nM (inactive)
same,luciferase signal,[6],36 AU (inactive)
NC[C@H]1O[C@H](O[C@H]2[C@H](O[C@@H]3O[C@H](CO)[C@@H](O)[C@H]3O)[C@@H](O)[C@H](N)C[C@@H]2N)[C@H](N)[C@@H](O)[C@@H]1O,inhibition,[1],-2.01% (inactive)
same,remaining NAD,[3],10 nM (inactive)
same,luciferase signal,[6],40 AU (inactive)
C[C@H]1[C@H]2CC[C@H]3[C@@H]4CC=C5C[C@@H](N(C)C)CC[C@]5(C)[C@H]4CC[C@]23CN1C,survival,[7],4.83 (inactive)
same,parasite load remaining,[4],168% (inactive) and 68.7% (inactive)
same,viability,[4],102% and 76.1%
same,inhibition,[1],13.8% (inactive)
same,fold change,[5]; [10],0.82 (inactive)
same,fold change,[5]; [11],1.54
same,cell count,[5]; [12],8300
same,cell count,[5]; [13],10100
same,luciferase signal,[6],40 AU (inactive)
CC(=O)OCC(=O)[C@@]12OC3(CCCC3)O[C@@H]1C[C@H]1[C@@H]3CCC4=CC(=O)C=C[C@]4(C)[C@@]3(F)[C@@H](O)C[C@@]12C,inhibition,[1],2.31% (inactive)
same,z-score,[2]; [8],0.316 (inactive)
same,z-score,[2]; [9],0.335
same,remaining NAD,[3],10 nM (inactive)
same,luciferase signal,[6],44 AU (inactive)
NC[C@@H]1O[C@H](O[C@H]2[C@@H](O)[C@H](O[C@@H]3[C@@H](O)[C@H](N)C[C@H](N)[C@H]3O[C@H]3O[C@H](CO)[C@@H](O)[C@H](O)[C@H]3N)O[C@@H]2CO)[C@H](N)[C@@H](O)[C@@H]1O,inhibition,[1],-8.11% (inactive)
same,remaining NAD,[3],10 nM (inactive)
same,luciferase signal,[6],80 AU (inactive)
O=C(/C=C/c1ccc(O)c(O)c1)O[C@@H]1C[C@](O)(C(=O)O)C[C@@H](O)[C@H]1O,survival,[7],22.8 (inactive)
same,parasite load remaining,[4],105% (inactive) and 63.3% (inactive)
same,viability,[4],94.7% and 73.7%
same,inhibition,[1],-7.84% (inactive)
same,fold change,[5]; [10],0.882 (inactive) and 0.998 (inactive)
same,fold change,[5]; [11],1.35 and 0.827
same,cell count,[5]; [12],9710 and 5820
same,cell count,[5]; [13],11000 and 5830
same,luciferase signal,[6],56 AU (inactive)
